CYP2C19 inhib: human CYP2C19 inhibition. P33261. CYP2C19 Supersomes, luciferin-H EGE luminescence, 30 min. inhibition, % at 5 µM. 96,000 compounds, 21% hits. AID 778;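 active means CYP2C19 inhibition above a set limit at 5 µM in the primary screen, cut at about 50% in these data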
CYP2C9 inhib: blocks human cytochrome P450 2C9; CYP2C9 Supersomes, luciferin-H conversion, luminescence; inhibition, % at 5 µM; 96,000 compounds, 20% hits;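 active means blocking of liver enzyme CYP2C9 beyond about 50% at 5 µM, limit read from the data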
Target sequence (P11712 whole entry, looked up): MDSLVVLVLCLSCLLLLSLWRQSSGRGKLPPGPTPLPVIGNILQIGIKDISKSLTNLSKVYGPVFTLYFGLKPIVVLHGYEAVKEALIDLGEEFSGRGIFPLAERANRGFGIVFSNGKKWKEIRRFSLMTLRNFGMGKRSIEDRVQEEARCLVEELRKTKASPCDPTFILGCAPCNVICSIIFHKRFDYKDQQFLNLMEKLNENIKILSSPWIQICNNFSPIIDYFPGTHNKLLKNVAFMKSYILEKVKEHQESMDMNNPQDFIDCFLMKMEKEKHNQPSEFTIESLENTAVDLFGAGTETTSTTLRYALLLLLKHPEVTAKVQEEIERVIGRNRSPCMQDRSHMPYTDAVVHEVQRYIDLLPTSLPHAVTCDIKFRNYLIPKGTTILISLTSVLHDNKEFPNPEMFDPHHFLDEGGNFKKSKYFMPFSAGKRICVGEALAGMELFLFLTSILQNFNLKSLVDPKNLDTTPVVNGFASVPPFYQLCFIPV
CYP2C9 act: activators of human CYP2C9. P11712. recombinant CYP2C9, luciferin-H conversion, luminescence; active compounds read high; factor 1 = untreated enzyme, 0 = blocked. activation factor at 5 µM. 96,000 compounds, 1.4% hits. AID 1024;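 active means activation factor of 2 or more for CYP2C9 at a 5 µM dose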
PLAP act: activators of human placental alkaline phosphatase; 96,000 compounds, 1.2% hits; activation fold at 20 µM; purified PLAP enzyme, luminescent substrate read-out; active compounds read high; P05187; in the data active means activation fold above about 2
CYP2C19 act: cytochrome P450 2C19 (human) activation; AID 1025; 96,000 tested, under 10 active; recombinant CYP2C19, luciferin-H EGE luminescence; active compounds read high; 0 = fully inhibited enzyme, 1 = untreated enzyme; activation factor at 5 µM;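 active means activation factor of at least 2 at 5 µM in the primary screen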
Each line names hits and unclear results; the compound was inactive in the other large screens. Shown are actives, neighbours in structure and some others; about 31% of the full set was active somewhere.

CCOc1ccccc1C(=O)N(CN1CCCC1=O)c1cccc(Cl)c1	none
COc1ccc(S(=O)(=O)NCCSC(C)(C)C)cc1Cl	CYP2C9 act 2.9
Cc1cc(C(=O)CSc2nc3ccccc3o2)c(C)n1CC1CCCO1 (centres undefined)	none
COC(=O)c1sc(N)nc1C(C)(C)C	none
CCn1c(SCC(=O)Nc2nnc(C)s2)nnc1-c1ccncc1	none
O=C(COC(=O)Cc1ccsc1)NC1CCCCCC1	CYP2C19 inhib 73.8
CCOC(=O)CSc1nnc(CNC(=O)c2ccccc2OC)n1-c1ccc(OC)cc1	none
O=C(CCCCCC(=O)N(CCO)CCO)N(CCO)CCO	none
CCn1c(SCC(=O)Nc2ccc3c(c2)OCCO3)nnc1-c1cccs1	CYP2C9 inhib 52
COc1ccccc1NC(=O)C1=C(C)Nc2nc(-c3cccs3)nn2C1c1cccc(O)c1 (centres undefined)	CYP2C9 inhib 70
COc1cccc(NC2=CC(=O)CC(C)(C)C2)c1	none
COc1ccccc1OCC(=O)Nc1ccc(C(N)=O)cc1	none
c1ccc(C2NCCn3cccc32)cc1 (centres undefined)	none
CSc1nc2ccccc2n1Cc1cccc(F)c1	none
CCCc1cc(C(=O)NCc2ccco2)no1	none
O=c1[nH]c(-c2ccccc2O)nc2c1CCCC2	none
O=C(O)C1C2C=CC(O2)C1C(=O)NCCCn1ccnc1 (centres undefined)	none
COc1ccc(CN2C(=O)c3ccccc3C(/C=N\OCc3ccc(C)cc3)C2=O)cc1 (centres undefined)	CYP2C9 inhib 73.3
COc1ccc(-c2nc(Cn3c(SCc4cccc(F)c4)nc4ccncc43)c(C)o2)cc1OC	CYP2C19 inhib 73.2, CYP2C9 inhib 89.0
CCCOc1cccc(OCCSc2nc(C)cc(=O)[nH]2)c1	CYP2C9 inhib 51.2
O=C(CN1C(=O)CSC1=O)Nc1ccc2c(c1)OCCO2	none
COCCn1nnnc1C(c1cccc(C#N)c1)N1CCCCCC1 (centres undefined)	CYP2C19 inhib 68.5
Cc1cc(C)c2nc(SCC(=O)Nc3ccc(S(=O)(=O)N4CCCC4)cc3)c(C)cc2c1	CYP2C9 inhib 88
COc1ccc(S(=O)(=O)Nc2ccc(F)c(F)c2)cc1Cl	CYP2C19 inhib 61.1
CCOC(=O)CN1C(=O)C(Sc2n[nH]c(-c3cccc(C)c3)n2)CCc2ccccc21 (centres undefined)	CYP2C19 inhib 57, CYP2C9 inhib 85
CC1CCN(S(=O)(=O)c2cccc(-c3cn4cc(Cl)ccc4n3)c2)CC1	CYP2C9 inhib 61
CC(=O)Nc1cccc(OCC(=O)Nc2ccc(F)cc2)c1	CYP2C19 inhib 68
Cc1cc(Nc2ccccc2F)n2ncnc2n1	none
COc1cccc(N=c2oc3c(C)ncc(CO)c3cc2C(=O)Nc2ccccc2OC)c1	CYP2C9 inhib 77
Cc1cccc(NC(=O)C2CCN(c3nccc(C)n3)CC2)c1	CYP2C19 inhib 70.0
CNC(=O)COC(=O)c1cccnc1SC	none
COc1ccc(S(=O)(=O)N2CCN(Cc3cccc(Cl)c3)CC2)cc1	CYP2C19 inhib 93.9, CYP2C9 inhib 60.8
Cc1ccccc1NC(=O)NCC1CCCO1 (centres undefined)	none
O=C(C1COc2ccccc2O1)N1CCCC1 (centres undefined)	none
CCOC(=O)C(C(=O)Nc1ccccn1)C1CCCCC1 (centres undefined)	none
COc1ccc(S(=O)(=O)N2CCc3ccccc3C2)cc1OC	CYP2C19 inhib 91, CYP2C9 act 2.4
COc1cc(S(=O)(=O)NC2CCCCC2C)ccc1Cl (centres undefined)	CYP2C19 inhib 97
O=C(Nc1ccc(-c2nc3c(ccc4ccccc43)o2)cc1)c1ccco1	none
Cc1ccc(C)c(S(=O)(=O)Nc2ccccc2C(=O)Nc2cc(C)on2)c1	CYP2C9 inhib 55.4
N#Cc1ccc(CSc2nnc(Nc3ccccc3)s2)cc1	none
O=S(=O)(/N=C(/Nc1cc(N2CCOCC2)ncn1)c1ccc(F)cc1)c1ccccc1	PLAP act 2.1
CSc1nc(NC(C)(C)C)nc(Oc2ccc(=O)n(C)n2)n1	none
O=c1oc2ccccc2cc1C1=Nn2c(nnc2-c2cccnc2)SC1	none
Cc1ccc(-n2nnc3c(SCC(=O)NCC4CCCO4)ncnc32)cc1 (centres undefined)	CYP2C9 inhib 64
COc1ccc(S(=O)(=O)NC2CCCC2)cc1Br	CYP2C19 inhib 97, CYP2C9 act 2.4
CCCCCN(C(=O)COC(=O)c1ccc(Br)o1)c1c(N)n(CCCC)c(=O)[nH]c1=O	none
COC(=O)c1nn(-c2ccc3c(c2)CCN3C(C)=O)cc1O	CYP2C19 inhib 67.5
COC(=O)N1CC(=O)N(OC)C1c1ccc(Cl)cc1Cl (centres undefined)	CYP2C19 inhib 87
CCOC(=O)CNC(=O)Cn1cnc2ccc(S(=O)(=O)N3CCC(C)CC3)cc2c1=O	none
CCOC(=O)c1c(C)[nH]c(C(=O)OCC(=O)Nc2cc(C)ccc2OC)c1C	none
CC12CCC(C(=O)NCc3ccccc3)(OC1=O)C2(C)C (centres undefined)	none
c1ccc(OCc2nc(-c3ccccc3)no2)cc1	CYP2C19 inhib 72
COc1cc(CNCc2ccccn2)ccc1OCC(N)=O	none
Cc1ccc(C2SCC(=O)N2Cc2cn3ccsc3n2)o1 (centres undefined)	none
CCOC(=O)C1CCN(c2nc3ccccc3nc2C(C#N)C(=O)OCCOC)CC1 (centres undefined)	CYP2C19 inhib 66
O=C(c1cccc(F)c1)N1CCN(S(=O)(=O)c2ccc(C(F)(F)F)cc2)CC1	none
COCc1cc(=O)[nH]c2cc(NC(=O)C(C)(C)CCl)c(C)cc12	none
Cc1ccc(S(=O)(=O)N2CCCC2C(=O)NC2CCCCC2)cc1 (centres undefined)	CYP2C19 inhib 77
CN(C(=O)C1CCOC1)c1nnc(-c2ccccn2)s1 (centres undefined)	none
Cc1ccc(S(=O)(=O)Cc2ccc(C(=O)N3CCN(c4ccccn4)CC3)o2)cc1	CYP2C9 inhib 69.6
CCCCN(C(=O)c1ccco1)c1nnc(-c2cc(OC)c(OC)c(OC)c2)s1	none
Cc1ccc2cc(C(c3nnnn3C3CCCC3)N3CCN(c4ccccc4)CC3)c(=O)[nH]c2c1 (centres undefined)	none
Cc1nn(-c2ccccc2)c(C)c1/C=N/NC(=O)c1cc(C2CC2)[nH]n1	CYP2C19 inhib 59.8, CYP2C9 inhib 57.8
Cc1sc2nc(SCC(=O)N(CCO)CCO)n(C3CCCCC3)c(=O)c2c1C	none
Cc1cccc(C)c1Nc1nnc(SCC(=O)NCc2ccco2)s1	CYP2C19 inhib 69.5

From PubChem BioAssay
